For 14 compounds, growth results are on record in PubChem BioAssay (NCI).

Among the test systems are HCT-15 colon; HT29 colon; SNB-75 CNS; SNB-19 CNS; U251 CNS; PC-3 prostate; SK-MEL-5 melanoma; UACC-62 melanoma; LOX IMVI melanoma; SK-MEL-28 melanoma.
Common to all, as to test: NCI-60 one-dose screen, 48 h (100 = growth as untreated, 0 = no growth, -100 = all killed)
Conditions in all cases: 10 µM unless noted

This is part of a sample that, as a whole, favours compounds with a hit. Of some 83,000 tested, about 20% had one in any assay.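 Assay: single dose, 48 h. Readout: percent growth (0 = no net growth; negative = cell death). Active: <10.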 Values without a mark were called inactive. Calls of active or inactive are those of the source.

As for `CC1=CC(=O)OC1C/C=C(\C)CCC1[C@@]2(C)CCC[C@@](C)(C(=O)O)C2CC[C@@]1(C)O` (stereo not given in full), the growth in the assay on HCT-15 colon is 14.1%; in the assay with HT29 colon, 86.8%; in the assay with SNB-75 CNS it was 74%; in the assay on SNB-19 CNS, 53.3%; with U251 CNS, 35.4%; with PC-3 prostate it was 59.1%. The growth in the assay with SK-MEL-5 melanoma is -23.8% (active); with UACC-62 melanoma, 15.4%; in the assay with LOX IMVI melanoma it was 97.3%; in the assay on SK-MEL-28 melanoma, 26.7%.

As for `COc1ccc(NC(=O)c2sc3c(=O)[nH]c(C(F)(F)F)nc3c2C)cc1`, the growth with HCT-15 colon was 104%; in the assay on HT29 colon it was 103%; in the assay on SNB-75 CNS it was 93.7%; in the assay on SNB-19 CNS it was 112%; in the assay on U251 CNS, 98.6%; in the assay on PC-3 prostate, 90.5%. Besides, the growth in the assay with SK-MEL-5 melanoma is 106%; in the assay on UACC-62 melanoma it was 98.9%; with LOX IMVI melanoma, 101%; in the assay with SK-MEL-28 melanoma, 109%.

`CNC1=C([N+](=O)[O-])C(c2ccccc2O)C(C#N)=C(c2cccs2)O1` (stereo not given): the growth is 88.5% in the assay with HCT-15 colon; 105% with HT29 colon; 84.2% with SNB-75 CNS; 102% in the assay with SNB-19 CNS; 91.5% with U251 CNS; 97.7% with PC-3 prostate. Further, the growth in the assay on SK-MEL-5 melanoma was 97%; in the assay with UACC-62 melanoma it was 89.3%; with LOX IMVI melanoma, 87.3%; with SK-MEL-28 melanoma, 93.3%.

As to `Clc1cc2nc(-c3ccccc3)c(-c3ccccc3)nc2cc1Cl`, the growth is 88.7% in the assay on HCT-15 colon; 88.5% in the assay with HT29 colon; 87.9% in the assay with SNB-75 CNS; 102% with SNB-19 CNS; 95.7% in the assay with U251 CNS; 77.3% with PC-3 prostate. For the same compound, the growth is 89.4% in the assay on SK-MEL-5 melanoma, 84.7% with UACC-62 melanoma, 86.2% in the assay on LOX IMVI melanoma and 101% in the assay with SK-MEL-28 melanoma.

With `COc1cc(/C=C\c2cc(/C=C\c3ccc(O)c(OC)c3)n(C(=O)Nc3ccc(C(F)(F)F)cc3)n2)ccc1O`, the growth in the assay with HCT-15 colon is 25.5%; in the assay with HT29 colon it was 3.5% (active); with SNB-75 CNS, 71.8%; in the assay on SNB-19 CNS, 48.7%; in the assay on U251 CNS, 9.71% (active); with PC-3 prostate it was 38%. The growth with SK-MEL-5 melanoma was 35.4%; in the assay on UACC-62 melanoma it was 31.1%; with LOX IMVI melanoma, 9.11% (active); with SK-MEL-28 melanoma, 58%.

Consider `O=P(O)(O)C(O)(Cc1cccnc1)P(=O)(O)O`, for which the growth in the assay with HCT-15 colon is 90.3%; in the assay with HT29 colon it was 106%; in the assay with SNB-75 CNS it was 88%; in the assay on SNB-19 CNS it was 107%; with U251 CNS it was 81.6%; with PC-3 prostate it was 95.9%. Also, the growth in the assay with SK-MEL-5 melanoma was 103%; with UACC-62 melanoma it was 99.2%; in the assay on LOX IMVI melanoma, 86.1%; in the assay with SK-MEL-28 melanoma it was 103%.

`ClCc1c(Cl)c(Cl)c(Cl)c(CCl)c1Cl`: the growth in the assay with HCT-15 colon was 4.87% (active); in the assay with HT29 colon, -78.4% (active); in the assay with SNB-75 CNS it was 89%; in the assay with SNB-19 CNS, 58.7%; in the assay on U251 CNS, -25.4% (active); in the assay on PC-3 prostate, 8.08% (active). Besides, the growth in the assay on SK-MEL-5 melanoma was 61.3%; with UACC-62 melanoma it was 103%; in the assay on LOX IMVI melanoma, -79% (active); in the assay with SK-MEL-28 melanoma, 88.7%.

For `CCC1=CC2CN(C1)Cc1c([nH]c3ccccc13)[C@@](C(=O)OC)(c1cc3c(cc1OC)N(C)[C@H]1[C@@](O)(C(=O)OC)[C@H](OC(C)=O)[C@]4(CC)C=CCN5CC[C@]31[C@@H]54)C2` (stereo not given in full), the growth in the assay with HCT-15 colon is 21.5%; in the assay with HT29 colon it was 2.55% (active); in the assay with SNB-75 CNS, -5.65% (active); in the assay with SNB-19 CNS, 53.6%; in the assay on U251 CNS it was 11%; in the assay on PC-3 prostate, 34.5%. The growth with SK-MEL-5 melanoma is -46.9% (active); with UACC-62 melanoma, 43.6%; with LOX IMVI melanoma, 20%; in the assay on SK-MEL-28 melanoma, 62.1%.

On to `O=c1nc(-c2ccccc2)c2cc(-c3ccc(N4CCOCC4)cc3)ccc2[nH]1`, for which the growth is 74% in the assay with HCT-15 colon; 84.5% with HT29 colon; 106% with SNB-75 CNS; 87.4% with SNB-19 CNS; 69.9% with U251 CNS; 70.9% in the assay with PC-3 prostate. In addition, the growth in the assay on SK-MEL-5 melanoma was 83.6%; in the assay on UACC-62 melanoma it was 74.3%; with LOX IMVI melanoma it was 74.5%; with SK-MEL-28 melanoma it was 91.8%.

Regarding `CC1CCN(CCCCCOc2ccc3oc4ccc(Cl)cc4c(=O)c3c2)CC1`, the growth in the assay on HCT-15 colon is -21.5% (active); in the assay with HT29 colon, 1.54% (active); with SNB-75 CNS, 93.5%; in the assay with SNB-19 CNS, 79.6%; in the assay on U251 CNS, 49.5%; in the assay with PC-3 prostate, 55.1%. For the same compound, the growth is 11.6% with SK-MEL-5 melanoma, -43.5% (active) with UACC-62 melanoma, 7.78% (active) with LOX IMVI melanoma and 64.7% with SK-MEL-28 melanoma.

As to `CCN1C(=O)/C(=C/N2N=C(c3ccc(Cl)cc3)CC2c2ccc(OC)cc2)SC1=S` (stereo not given), the growth was 87.8% in the assay on HCT-15 colon; 79.8% with HT29 colon; 82.8% in the assay on SNB-75 CNS; 92.9% in the assay with SNB-19 CNS; 81.9% with U251 CNS; 78.6% with PC-3 prostate. For the same compound, the growth was 99.4% in the assay with SK-MEL-5 melanoma, 70.8% in the assay with UACC-62 melanoma, 84.5% in the assay on LOX IMVI melanoma and 103% in the assay with SK-MEL-28 melanoma.

Consider `O=C(c1ccccc1)c1cccc(C(Br)Br)c1`, for which the growth in the assay with HCT-15 colon was 73.4%; in the assay with HT29 colon, 63.5%; in the assay with SNB-75 CNS, 73.9%; in the assay with SNB-19 CNS, 83.6%; with U251 CNS it was 88.9%; in the assay with PC-3 prostate it was 91.8%. For the same compound, the growth in the assay with SK-MEL-5 melanoma was 74%; in the assay with UACC-62 melanoma it was 81.1%; in the assay on LOX IMVI melanoma it was 80.6%; in the assay on SK-MEL-28 melanoma, 93.2%.

On to `COc1cc(C2CC(c3ccc(C)cc3)=NN2C=O)ccc1Oc1nc2c(c(=O)n(C)c(=O)n2C)n1C` (stereo not given), for which the growth in the assay with HCT-15 colon is 94.3%; in the assay on HT29 colon, 72.6%; in the assay on SNB-75 CNS it was 93%; in the assay with SNB-19 CNS it was 67.2%; with U251 CNS, 92.7%; with PC-3 prostate, 74.3%. Besides, the growth in the assay with SK-MEL-5 melanoma is 58.1%; in the assay on UACC-62 melanoma, 94.5%; in the assay with LOX IMVI melanoma, 60.6%; in the assay on SK-MEL-28 melanoma it was 106%.

As for `CS(=O)(=O)c1ccc(C(=O)Nc2ccc(Cl)c(-c3ccccn3)c2)c(Cl)c1`, the growth with HCT-15 colon is 22.7%; in the assay with HT29 colon, -7.2% (active); in the assay with SNB-75 CNS it was 14%; in the assay on SNB-19 CNS, 51.1%; in the assay with U251 CNS, 15.5%; in the assay on PC-3 prostate, 7.55% (active). For the same compound, the growth in the assay on SK-MEL-5 melanoma is 10.9%; with UACC-62 melanoma, 19.7%; in the assay with LOX IMVI melanoma, 16%; in the assay with SK-MEL-28 melanoma, 23.2%.
